Measured values from PubChem BioAssay (NCI).
This is part of a sample that, as a whole, favours compounds with a hit. Of some 79,000 tested, about 15% had one in any assay. Unmarked numbers belong to inactive results. Active and inactive are the calls of the source. Cut-off read from the data, not from the text of the source: active = growth inhibition above about 70%; inactive = the rest.

What was measured:
[1] = NCI Yeast Anticancer Drug Screen. Data for the rad52 strain (AID 147);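 note: 0% = growth of vehicle-treated control cultures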; conditions: S. cerevisiae rad52 mutant growth inhibition, hits give high values
Outline: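 Here a repair-compromised yeast strain receives each compound; its growth is then quantified and normalised to vehicle-only controls.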

[2] = NCI Yeast Anticancer Drug Screen. Data for the wt1 strain (AID 149);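 note: 0% = growth of vehicle-treated wt1 cultures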; conditions: S. cerevisiae wt1 strain (SPY 50644) growth inhibition, hits give high values
Outline: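 Each compound is tested on wt1 yeast and the loss of growth versus vehicle gives the inhibition value.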

[3] = NCI Yeast Anticancer Drug Screen. Data for the rad50EPP+ strain (AID 151);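 note: 0% = growth of vehicle-treated control cultures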; conditions: S. cerevisiae rad50 mutant strain, hits give high values
Outline: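 Read-out is yeast growth inhibition relative to vehicle; cells used were the rad50EPP+ strain.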

[4] = NCI Yeast Anticancer Drug Screen. Data for the mgt1 strain (AID 153); conditions: S. cerevisiae mgt1 mutant growth inhibition, hits give high values
Outline: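 Measured: inhibition of mgt1 yeast growth by compound, normalized to vehicle-treated cultures.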

[5] = NCI Yeast Anticancer Drug Screen. Data for the rad50 strain (AID 155);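 note: 0% = growth of vehicle-only cultures of the same strain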; conditions: S. cerevisiae rad50 strain growth inhibition, hits give high values
Outline: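 Vehicle-treated cultures provide the reference for the growth inhibition reported for compound-exposed, repair-deficient yeast.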

[6] = NCI Yeast Anticancer Drug Screen. Data for the mec2-1 strain (AID 157); conditions: S. cerevisiae mec2-1 strain, hits give high values
Outline: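 Using mec2-1 yeast: add compound, measure growth, express inhibition versus vehicle-treated cultures.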

[7] = NCI Yeast Anticancer Drug Screen. Data for the rad14 strain (AID 159);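 note: 0% = growth of vehicle-treated control cultures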; conditions: S. cerevisiae rad14 strain growth inhibition, hits give high values
Outline: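 Inhibition of growth is reported for a repair-deficient yeast mutant following compound treatment, calculated relative to cultures that received vehicle.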

[8] = NCI Yeast Anticancer Drug Screen. Data for the sgs1 mgt1 strain (AID 161);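 note: 0% = growth of cultures given vehicle only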; conditions: S. cerevisiae sgs1 mgt1 strain, hits give high values
Outline: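 Growth of a repair-deficient yeast mutant was monitored after compound treatment and expressed as inhibition relative to vehicle-treated cultures.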

[9] = NCI Yeast Anticancer Drug Screen. Data for the cln2 rad14 strain (AID 165);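 note: 0% = growth equal to vehicle treated cultures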; conditions: S. cerevisiae cln2 rad14 strain, hits give high values
Outline: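 Yeast strain cln2 rad14, bearing defects in cell cycle control and DNA repair, serves as the test system; values reflect growth inhibition compared with vehicle.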

[10] = NCI Yeast Anticancer Drug Screen. Data for the bub3 strain (AID 167); conditions: S. cerevisiae bub3 mutant strain, hits give high values
Outline: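 Mutant yeast screening strain plus compound; vehicle-treated cultures serve as the 0% inhibition reference.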

[11] = NCI Yeast Anticancer Drug Screen. Data for the wt2 strain (AID 169); conditions: S. cerevisiae wt2 strain growth inhibition, hits give high values
Outline: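 Treated yeast vs. vehicle-treated yeast: growth inhibition determined.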

[12] = NCI Yeast Anticancer Drug Screen. Data for the mlh1 strain (AID 171);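 note: 0% = growth of vehicle-treated control cultures of the same strain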; conditions: S. cerevisiae mlh1 strain growth inhibition, hits give high values
Outline: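 A yeast strain with a defined genetic lesion serves as the test organism. Cultures receive compound or vehicle, and growth is measured.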

[13] = NCI Yeast Anticancer Drug Screen. Data for the sgs1 strain (AID 173);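 note: 0% = growth of vehicle-only control cultures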; conditions: S. cerevisiae sgs1 mutant, hits give high values
Outline: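 A genetically defined yeast mutant is incubated with the test compound, and its growth is compared to that of the same strain given vehicle.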

[14] = NCI Yeast Anticancer Drug Screen. Data for the mlh1 rad18 strain (AID 175); conditions: S. cerevisiae mlh1 rad18 strain growth inhibition, hits give high values
Outline: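 Steps: expose repair-defective yeast to compound; measure growth; express inhibition against vehicle-treated controls.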

[15] = NCI Yeast Anticancer Drug Screen. Data for the rad18 strain (AID 177); conditions: S. cerevisiae rad18 mutant growth inhibition, hits give high values
Outline: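 Measured value is growth inhibition of a yeast strain bearing a DNA repair alteration, referenced to vehicle-treated cells.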

[16] = at 5.0 µM (retest, dose inferred, filed as 0.5)
[17] = at 50.0 µM (retest, dose inferred, filed as 5.0)

Compound: C/C(=N\O)C1CC2C=C(C#N)C1N(Cc1ccccc1)C2 (stereo not drawn)
- growth inhibition ([1]; at 1.2 µM): -5%
- growth inhibition ([1]; at 3.7 µM): -3%
- growth inhibition ([1]; at 11.0 µM): -1%
- growth inhibition ([1]; at 33.0 µM): 1%
- growth inhibition ([1]; at 100.0 µM): 8%
- growth inhibition ([2]; at 1.2 µM): 0%
- growth inhibition ([2]; at 3.7 µM): 4%
- growth inhibition ([2]; at 11.0 µM): 1%
- growth inhibition ([2]; at 33.0 µM): -1%
- growth inhibition ([2]; at 100.0 µM): -1%
- growth inhibition ([3]; at 1.2 µM): 2%
- growth inhibition ([3]; at 3.7 µM): 2%
- growth inhibition ([3]; at 11.0 µM): 5%
- growth inhibition ([3]; at 33.0 µM): 9%
- growth inhibition ([3]; at 100.0 µM): 19%
- growth inhibition ([4]; at 1.2 µM): -5%
- growth inhibition ([4]; at 3.7 µM): -4%
- growth inhibition ([4]; at 11.0 µM): -5%
- growth inhibition ([4]; at 33.0 µM): -3%
- growth inhibition ([4]; at 100.0 µM): -1%
- growth inhibition ([5]; at 1.2 µM): -3%
- growth inhibition ([5]; at 3.7 µM): -3%
- growth inhibition [5, 16]: -6%
- growth inhibition ([5]; at 11.0 µM): 0%
- growth inhibition ([5]; at 33.0 µM): 0%
- growth inhibition [5, 17]: -1%
- growth inhibition ([5]; at 50.0 µM): 8.05%
- growth inhibition ([5]; at 100.0 µM): 5%
- growth inhibition ([6]; at 1.2 µM): 0%
- growth inhibition ([6]; at 3.7 µM): 3%
- growth inhibition [6, 16]: -16%
- growth inhibition ([6]; at 11.0 µM): 4%
- growth inhibition ([6]; at 33.0 µM): 4%
- growth inhibition [6, 17]: -13%
- growth inhibition ([6]; at 50.0 µM): 7.3%
- growth inhibition ([6]; at 100.0 µM): 0%
- growth inhibition ([7]; at 1.2 µM): -3%
- growth inhibition ([7]; at 3.7 µM): -1%
- growth inhibition ([7]; at 11.0 µM): 2%
- growth inhibition ([7]; at 33.0 µM): 1%
- growth inhibition ([7]; at 100.0 µM): 7%
- growth inhibition [8, 16]: -10%
- growth inhibition [8, 17]: 24%
- growth inhibition ([8]; at 50.0 µM): 3.75%
- growth inhibition [9, 16]: -1%
- growth inhibition [9, 17]: 8%
- growth inhibition ([9]; at 50.0 µM): 11.3%
- growth inhibition ([10]; at 1.2 µM): -4%
- growth inhibition ([10]; at 3.7 µM): -5%
- growth inhibition [10, 16]: -3%
- growth inhibition ([10]; at 11.0 µM): -3%
- growth inhibition ([10]; at 33.0 µM): -2%
- growth inhibition [10, 17]: 13%
- growth inhibition ([10]; at 50.0 µM): 10.7%
- growth inhibition ([10]; at 100.0 µM): -5%
- growth inhibition ([11]; at 1.2 µM): -1%
- growth inhibition ([11]; at 3.7 µM): -2%
- growth inhibition ([11]; at 11.0 µM): -3%
- growth inhibition ([11]; at 33.0 µM): -2%
- growth inhibition ([11]; at 100.0 µM): -2%
- growth inhibition ([12]; at 1.2 µM): -3%
- growth inhibition ([12]; at 3.7 µM): 0%
- growth inhibition ([12]; at 11.0 µM): 0%
- growth inhibition ([12]; at 33.0 µM): 0%
- growth inhibition ([12]; at 100.0 µM): 0%
- growth inhibition ([13]; at 1.2 µM): 1%
- growth inhibition ([13]; at 3.7 µM): 1%
- growth inhibition ([13]; at 11.0 µM): 4%
- growth inhibition ([13]; at 33.0 µM): 9%
- growth inhibition ([13]; at 100.0 µM): 17%
- growth inhibition [14, 16]: 0%
- growth inhibition [14, 17]: 62%
- growth inhibition ([14]; at 50.0 µM): 9%
- growth inhibition ([15]; at 1.2 µM): 5%
- growth inhibition ([15]; at 3.7 µM): 13%
- growth inhibition ([15]; at 11.0 µM): 40%
- growth inhibition ([15]; at 33.0 µM): 77% (active)
- growth inhibition ([15]; at 100.0 µM): 86% (active)
